These results are taken from PubChem BioAssay (NCI).

The nature of experiment [1]: NCI Yeast Anticancer Drug Screen. Data for the rad50 strain (AID 155).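 Further: 0% = growth of vehicle-only cultures of the same strain.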 To be noted: S. cerevisiae rad50 strain growth inhibition, hits give high values. The procedure, abridged: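 Relative growth inhibition (compound vs vehicle) was measured in yeast with a defined repair-gene alteration.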
A short description of experiment [2]: NCI Yeast Anticancer Drug Screen. Data for the mec2-1 strain (AID 157). To be noted: S. cerevisiae mec2-1 strain, hits give high values. A digest of the protocol:
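Each compound was tested on mec2-1 yeast, a strain altered in DNA damage repair or cell cycle control. Growth inhibition is reported relative to vehicle.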

A short description of experiment [3]: NCI Yeast Anticancer Drug Screen. Data for the sgs1 mgt1 strain (AID 161).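 Further: 0% = growth of cultures given vehicle only.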 The note with it: S. cerevisiae sgs1 mgt1 strain, hits give high values. A digest of the protocol:
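Read-out: growth inhibition vs vehicle controls. Cells: mutant yeast strain deficient in DNA damage repair.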

Experiment [4] is described as follows: NCI Yeast Anticancer Drug Screen. Data for the cln2 rad14 strain (AID 165).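 Further: 0% = growth equal to vehicle treated cultures.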 The note with it: S. cerevisiae cln2 rad14 strain, hits give high values. A digest of the protocol:
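Test compounds were added to cln2 rad14 yeast cultures; inhibition of growth was then determined by comparison with vehicle treatment.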

A short description of experiment [5]: NCI Yeast Anticancer Drug Screen. Data for the bub3 strain (AID 167). To be noted: S. cerevisiae bub3 mutant strain, hits give high values. A digest of the protocol: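 Screening used yeast with an engineered genetic alteration affecting cell cycle control. Compound-exposed cultures were compared with vehicle cultures, and reduced growth was taken as inhibition.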

Experiment [6] in a line: NCI Yeast Anticancer Drug Screen. Data for the mlh1 rad18 strain (AID 175). To be noted: S. cerevisiae mlh1 rad18 strain growth inhibition, hits give high values. The procedure, abridged: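 Inhibition values reflect reduced growth of mutant yeast versus vehicle-treated controls following compound exposure; the mutations affect DNA damage repair.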
[7] abbreviates: at 5.0 µM (retest, dose inferred, filed as 0.5).
Where [8] appears, read: at 50.0 µM (retest, dose inferred, filed as 5.0).

Structures are written as SMILES. About 79,000 compounds went through this panel and 15% of them were active in at least one assay; those are over-represented in the sample as a whole. Unmarked numbers belong to inactive results. The source made the active and inactive calls. No stated cut-off is given here; in the data, active means growth inhibition above about 70%; inactive means the rest.

`Cc1ccccc1NC(=S)Nc1ccccc1O`: the growth inhibition in experiment [1] (setting [7]) was -4%; in experiment [1] (setting [8]), 81% (active); in experiment [1] (at 50.0 µM), 97.2% (active); in experiment [2] (setting [7]), -2%; in experiment [2] (setting [8]), 87% (active); in experiment [2] (at 50.0 µM), 94.4% (active). For the same compound, the growth inhibition is 0% in experiment [3] (setting [7]); 82% (active) in experiment [3] (setting [8]); 90.8% (active) in experiment [3] (at 50.0 µM); -5% in experiment [4] (setting [7]); 63% in experiment [4] (setting [8]); -27.8% in experiment [4] (at 50.0 µM). Moreover, the growth inhibition in experiment [5] (setting [7]) was 20%; in experiment [5] (setting [8]) it was 98% (active); in experiment [5] (at 50.0 µM) it was 98.3% (active); in experiment [6] (setting [7]), -3%; in experiment [6] (setting [8]), 71% (active); in experiment [6] (at 50.0 µM), 95.1% (active).
`O=[N+]([O-])/C(C(Cl)=C(Cl)Cl)=C(/Sc1ccccc1)N1CCCCC1`: the growth inhibition was -3% in experiment [1] (setting [7]); 97% (active) in experiment [1] (setting [8]); 84.9% (active) in experiment [1] (at 50.0 µM); 3% in experiment [2] (setting [7]); 95% (active) in experiment [2] (setting [8]); 88.5% (active) in experiment [2] (at 50.0 µM). Moreover, the growth inhibition in experiment [3] (setting [7]) was -17%; in experiment [3] (setting [8]), 93% (active); in experiment [3] (at 50.0 µM) it was 77.6% (active); in experiment [4] (setting [7]) it was -7%; in experiment [4] (setting [8]), 95% (active); in experiment [4] (at 50.0 µM), 85.2% (active). For the same compound, the growth inhibition is -19% in experiment [5] (setting [7]), 96% (active) in experiment [5] (setting [8]) and 86.1% (active) in experiment [5] (at 50.0 µM).
For `Cc1cc(Cl)ccc1C(=O)c1ccc2ccccc2c1C(=O)O`, the growth inhibition in experiment [1] (setting [7]) was 8%; in experiment [1] (setting [8]), 44%; in experiment [1] (at 50.0 µM), 84% (active); in experiment [2] (setting [7]), -15%; in experiment [2] (setting [8]) it was 49%; in experiment [2] (at 50.0 µM), 82.5% (active). Further, the growth inhibition in experiment [3] (setting [7]) was 3%; in experiment [3] (setting [8]), 54%; in experiment [3] (at 50.0 µM) it was 78% (active); in experiment [4] (setting [7]) it was -7%; in experiment [4] (setting [8]), 65%; in experiment [4] (at 50.0 µM) it was 83.5% (active). The growth inhibition is -24% in experiment [5] (setting [7]), 87% (active) in experiment [5] (setting [8]) and 82.4% (active) in experiment [5] (at 50.0 µM).
As for `C=C1C[C@H](O)[C@H]2C(C[Se]c3ccccc3)C(=O)O[C@@H]2[C@H]2[C@H](C)C(O)C[C@@H]12` (stereo not given in full), the growth inhibition is 2% in experiment [1] (setting [7]); 35% in experiment [1] (setting [8]); 43.6% in experiment [1] (at 50.0 µM); 2% in experiment [2] (setting [7]); -7% in experiment [2] (setting [8]); 20.6% in experiment [2] (at 50.0 µM). In addition, the growth inhibition in experiment [3] (setting [7]) was 9%; in experiment [3] (setting [8]) it was 61%; in experiment [3] (at 50.0 µM), 17.2%; in experiment [4] (setting [7]), -2%; in experiment [4] (setting [8]), 8%; in experiment [4] (at 50.0 µM), -32.1%. The growth inhibition in experiment [5] (setting [7]) is -5%; in experiment [5] (setting [8]) it was 21%; in experiment [5] (at 50.0 µM) it was 21.8%; in experiment [6] (setting [7]), 0%; in experiment [6] (setting [8]) it was 32%; in experiment [6] (at 50.0 µM), 86.5% (active).
Take `COc1ccccc1N=Nc1c(N)nc(N)[nH]c1=O`: the growth inhibition in experiment [1] (setting [7]) is 4%; in experiment [1] (setting [8]) it was 14%; in experiment [1] (at 50.0 µM), 6.4%; in experiment [2] (setting [7]), -10%; in experiment [2] (setting [8]), 16%; in experiment [2] (at 50.0 µM) it was 1.05%. The growth inhibition in experiment [3] (setting [7]) is -17%; in experiment [3] (setting [8]), 14%; in experiment [3] (at 50.0 µM) it was -2.05%; in experiment [4] (setting [7]) it was 0%; in experiment [4] (setting [8]), -7%; in experiment [4] (at 50.0 µM), 11.6%. Further, the growth inhibition is -2% in experiment [5] (setting [7]); -2% in experiment [5] (setting [8]); 52.5% in experiment [5] (at 50.0 µM); 15% in experiment [6] (setting [7]); 20% in experiment [6] (setting [8]); 9.8% in experiment [6] (at 50.0 µM).
As for `O=C(CSc1nccc(=O)[nH]1)c1ccccc1`, the growth inhibition in experiment [1] (setting [7]) is 2%; in experiment [1] (setting [8]), 24%; in experiment [1] (at 50.0 µM) it was 89.4% (active); in experiment [2] (setting [7]), 1%; in experiment [2] (setting [8]) it was 38%; in experiment [2] (at 50.0 µM), 81.7% (active). Besides, the growth inhibition was 5% in experiment [3] (setting [7]); 7% in experiment [3] (setting [8]); 60.1% in experiment [3] (at 50.0 µM); -5% in experiment [4] (setting [7]); 4% in experiment [4] (setting [8]); 32.4% in experiment [4] (at 50.0 µM). Moreover, the growth inhibition was -2% in experiment [5] (setting [7]); 40% in experiment [5] (setting [8]); 86% (active) in experiment [5] (at 50.0 µM); 4% in experiment [6] (setting [7]); 52% in experiment [6] (setting [8]); 40.8% in experiment [6] (at 50.0 µM).
With `C=C(C#N)C(=O)OCC(CC)CC.C=C(C#N)C(=O)OCC(CC)CC.CS(C)=O.CS(C)=O.Nc1c(N=Nc2ccc(-c3ccc(N=Nc4cc(S(=O)(=O)[O-])c5ccccc5c4N)cc3)cc2)cc(S(=O)(=O)[O-])c2ccccc12.[Pt+2]`, the growth inhibition in experiment [1] (setting [7]) is -13%; in experiment [1] (setting [8]), 98% (active); in experiment [1] (at 50.0 µM), 96.8% (active); in experiment [2] (setting [7]), 6%; in experiment [2] (setting [8]) it was 98% (active); in experiment [2] (at 50.0 µM), 96.9% (active). In addition, the growth inhibition in experiment [3] (setting [7]) was 1%; in experiment [3] (setting [8]) it was 97% (active); in experiment [3] (at 50.0 µM) it was 96.5% (active); in experiment [4] (setting [7]), -1%; in experiment [4] (setting [8]) it was 98% (active); in experiment [4] (at 50.0 µM) it was 95.8% (active). The growth inhibition was 3% in experiment [5] (setting [7]); 98% (active) in experiment [5] (setting [8]); 92.9% (active) in experiment [5] (at 50.0 µM); -6% in experiment [6] (setting [7]); 97% (active) in experiment [6] (setting [8]); 96.5% (active) in experiment [6] (at 50.0 µM).
`CCOC(=O)c1[nH]c(Br)c(-c2ccc(OC)c(OC)c2)c1Br`: the growth inhibition in experiment [1] (setting [7]) is 1%; in experiment [1] (setting [8]), 98% (active); in experiment [1] (at 50.0 µM), 92.1% (active); in experiment [2] (setting [7]) it was -8%; in experiment [2] (setting [8]) it was 97% (active); in experiment [2] (at 50.0 µM), 63.5%. Moreover, the growth inhibition in experiment [3] (setting [7]) was 1%; in experiment [3] (setting [8]) it was 98% (active); in experiment [3] (at 50.0 µM) it was 97.2% (active); in experiment [4] (setting [7]) it was 26%; in experiment [4] (setting [8]), 99% (active); in experiment [4] (at 50.0 µM), 88.8% (active). In addition, the growth inhibition in experiment [5] (setting [7]) is -2%; in experiment [5] (setting [8]), 99% (active); in experiment [5] (at 50.0 µM), 88% (active).
As for `CCCC(C)c1ccc(O)cc1` (stereo not given), the growth inhibition in experiment [1] (setting [7]) is 6%; in experiment [1] (setting [8]), 13%; in experiment [1] (at 50.0 µM) it was 57.4%; in experiment [2] (setting [7]) it was 1%; in experiment [2] (setting [8]), 16%; in experiment [2] (at 50.0 µM), 43.9%. Moreover, the growth inhibition in experiment [3] (setting [7]) is 0%; in experiment [3] (setting [8]), 16%; in experiment [3] (at 50.0 µM), 51.7%; in experiment [4] (setting [7]), 4%; in experiment [4] (setting [8]), -3%; in experiment [4] (at 50.0 µM), -26.3%. Moreover, the growth inhibition in experiment [5] (setting [7]) was -2%; in experiment [5] (setting [8]) it was 17%; in experiment [5] (at 50.0 µM) it was 24.6%.
